From PubChem BioAssay AID1220 (Sanford-Burnham Center for Chemical Genomics, 2008)
Among all 190,000 compounds or so, about 1,300 (0.68%) were called active. For the sample, actives were picked, then their nearest neighbours and some compounds at random. Values without a mark were called inactive. No stated cut-off is given here; in the data, active means inhibition above about 50%; inactive means the rest.

target: Mannose-6-phosphate isomerase (Homo sapiens) (UniProt P34949); experiment: human PMI inhibitors, high substrate, primary screen, biochemical, fluorescence intensity, high mannose 6-phosphate (AID 1220); conditions: recombinant PMI enzyme, coupled fluorescence intensity; at 20 µM; hits give high values
Sequence (P34949 whole entry, looked up): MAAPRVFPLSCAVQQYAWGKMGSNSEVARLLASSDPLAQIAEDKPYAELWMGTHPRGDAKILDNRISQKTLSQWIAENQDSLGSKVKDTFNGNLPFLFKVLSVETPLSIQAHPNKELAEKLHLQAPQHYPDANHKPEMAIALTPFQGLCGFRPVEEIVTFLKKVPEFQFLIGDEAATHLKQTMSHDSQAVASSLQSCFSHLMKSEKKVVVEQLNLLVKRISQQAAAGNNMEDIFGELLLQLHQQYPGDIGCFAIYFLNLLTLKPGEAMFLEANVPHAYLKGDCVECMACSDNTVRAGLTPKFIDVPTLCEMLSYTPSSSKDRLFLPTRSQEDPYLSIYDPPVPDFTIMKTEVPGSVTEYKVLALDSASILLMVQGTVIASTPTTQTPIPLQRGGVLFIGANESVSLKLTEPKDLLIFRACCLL

| SMILES | inhibition |
| --- | --- |
| Cc1ccc2c(c1)-c1ccccc1S(=O)(=O)N2 | -0.5% |
| N#Cc1c(N2CCCCC2)nc(N)c2c(N)nc3c(c12)CC(CCl)O3 (configuration not stated) | 47.3% |
| CCOc1ccccc1NC(=O)CCN(c1ccc(C)cc1)S(=O)(=O)c1ccccc1 | 5.3% |
| Cc1ccc2c(Cl)cc(Cl)c(OCC(=O)N3CCCC3)c2n1 | 54.6% (active) |
| Oc1ccc(N2CCN(Cc3ccc(OCCCN4CCCCC4)cc3)CC2)cc1 | 58.4% (active) |
| C=CCSC1=N/C(=C\c2cc(OCC)c(OC(C)=O)c([N+](=O)[O-])c2)C(=O)S1 | 38.8% |
| COc1cc(CNCCO)cc(Br)c1OCc1ccccc1 | 1.8% |
| Cc1ccccc1Nc1nc(N)nc(CN2CCN(Cc3ccc4c(c3)OCO4)CC2)n1 | -1.7% |
| O=C(NCc1ccccn1)c1cccs1 | 4.7% |
| O=C(NCC(F)(F)F)Nc1ccccn1 | -4.8% |
| C=CCc1cccc(/C=N/NC(=O)CNc2cccc3ccccc23)c1O | 55.2% (active) |
| CC[C@H](C)C(C(=O)N1CCN(C(=O)OC(C)(C)C)CC1)n1cc(C(Cc2ccc(O)cc2)NC(=O)OC(C)(C)C)nn1 (some centres not stated) | 6.3% |
| CC(=O)N1c2ccccc2NC2=C(C(=O)CCC2)C1c1cccnc1 (configuration not stated) | 6.7% |
| O=C1c2ccccc2-n2c1nc1ccccc1c2=O | 50.7% (active) |
| COc1cccc(C=Nc2ccc(C)c(F)c2)c1O | 15.7% |
| CCOc1cc(N2CCOCC2)c(OCC)cc1NC(C)C(=O)N1CCN(CC)CC1 (configuration not stated) | 57.1% (active) |
| CN(C)c1nc(-c2ccccc2)ncc1S(=O)(=O)c1ccccc1 | 14.6% |
| Oc1ccc(NCc2ccccc2OCc2ccccc2)cc1 | 47.7% |
| Oc1ccc(Cn2ccnc2)c2cccnc12 | 7.4% |
| CCOC(=O)C1=C(CSc2nc(C)cc(C)c2C#N)OC(N)=C(C#N)C1c1cccs1 (configuration not stated) | 55.7% (active) |
| C[n+]1ccc(/C=C/c2ccccc2O)c2ccccc21 | 12.7% |

| SMILES | inhibition |
| --- | --- |
| CCOc1cc(N2CCOCC2)c(OCC)cc1NS(=O)(=O)c1ccc(Cl)s1 | 54.3% (active) |
| COc1cccc(C(=O)N2CCN(Cc3ccccc3[N+](=O)[O-])CC2)c1 | -13.8% |
| O=C1c2ccccc2C(Nc2ccc3c(c2)OCO3)N1Cc1ccc2c(c1)OCO2 (configuration not stated) | 23.7% |
| O=S(=O)(c1ccc(Cl)cc1)N1CCN(c2ccc(N3CCOCC3)nn2)CC1 | -2.7% |
| COC(=O)c1ccccc1NC(=S)N1CCN(c2ccccn2)CC1 | 5.5% |
| CC(C)(C)CNc1cc(N2CCOCC2)ccc1[N+](=O)[O-] | 16.1% |
| CCOC(=O)N1CCC(N(CCN(C)C)C(=S)Nc2cccc(Cl)c2)CC1 | 10.6% |
| O=C(NC(=S)N1CCN(Cc2ccccc2)CC1)c1ccccc1 | 13% |
| CCOC(=O)c1c(C)nc2c(c1-c1ccccc1)C(=O)c1ccccc1-2 | -34.4% |
| Cc1cccc2cn[nH]c12 | -8.9% |
| Cc1ccc(C(=O)OCC(=O)Nc2ccccc2)cc1NC(=O)c1ccco1 | -0.6% |
| Cc1ccc(CNC(=O)c2cc3c(-c4ccc(Cl)cc4)nn(C)c3s2)o1 | 12.8% |
| CCc1ccc(Oc2cc(C)nc(N)n2)cc1 | -0.3% |
| Cc1[nH][nH]c(=O)c1C(c1c(C)[nH][nH]c1=O)c1cn(Cc2ccc(Cl)c(Cl)c2)c2ccccc12 | 58% (active) |
| COc1ccc2c(c1)CC/C(=C\c1ccc(OC)c(Cn3cccn3)c1)C2=O | 21.7% |
| Cc1nc2ccc(NC(=S)NCCCO)cc2nc1C | -2.9% |
| CCOC(=O)/C(C#N)=C1/SC(CC)C(=O)N1c1ccc(C)cc1 (configuration not stated) | -25% |
| O=C(CN1C(=O)NC2(CCCCCC2)C1=O)NC1CCCCCCC1 | -3.9% |
| COc1ccc(C(=O)/C=C(\C)Nc2ccc3c(c2)OCO3)cc1 | 33.7% |
| Cc1ccccc1C(=O)NC(=S)Nc1ccc(S(=O)(=O)N2CCOCC2)cc1 | 3.6% |
| CN(C)S(=O)(=O)c1cccc(NC(=S)NC2CCCCC2)c1 | -2.3% |

| SMILES | inhibition |
| --- | --- |
| CCCN1C2CCCC1CC(NC(=O)c1ccccc1OCC)C2 (configuration not stated) | 0% |
| Cc1ccc([N+](=O)[O-])cc1NC(=O)C[n+]1ccccc1 | 22.2% |
| S=c1[nH]ncc2ccccc12 | -67.9% |
| Cc1ccccc1Cn1nnc(-c2ccc3c(c2)OCO3)n1 | 12.9% |
| CC(=O)NC(c1ccc(Cl)cc1)c1c(O)ccc2ccc(O)cc12 (configuration not stated) | 69.9% (active) |
| CN(C)S(=O)(=O)c1ccc(Cl)c(NC(=O)CSc2nc3ccccc3c(=O)n2CCCN2CCOCC2)c1 | 4.7% |
| O=c1cc(C(F)(F)F)nc(-c2ccccc2)[nH]1 | 0.9% |
| CCN=c1scc(C)n1/N=C/c1cc(Br)c(O)c(Br)c1 | -6.2% |
| COc1ccc(-c2[nH]ncc2CNCC(C)(C)N2CCOCC2)cc1F | 8.1% |
| CCn1c(C)c(C(C)=O)c(N2CCN(c3ccccc3)CC2)nc1=S | -20.8% |
| O=C1c2ccccc2C(=O)c2c1cccc2N1CCCC1 | 19.4% |
| Cc1ccc(C2C(C#N)=C(N)N(N(C)C)C3=C2C(=O)CCC3)cc1 (configuration not stated) | 57.8% (active) |
| CC1(C)Cc2ccccc2C(/C(=N/O)C(N)=O)=N1 | 5.1% |
| CC(=O)c1cc(N2CCOCC2)ccc1[N+](=O)[O-] | 2.8% |
| CCOC(=O)N1CCN(c2cc(NCCC(=O)O)c3c4c(onc24)-c2ccccc2C3=O)CC1 | -2.8% |
| COc1cc(CN2CCN(c3ccc(C)cc3)CC2)cc([N+](=O)[O-])c1O | 10.7% |
| S=C(Nc1cccc2ccccc12)N1CCN(c2ncccn2)CC1 | 33.6% |
| CCN1CCN(C(=O)Nc2ccc(OC)cc2OC)CC1 | 34.3% |
| CC(C)n1nnnc1SCC(=O)NCc1ccc2c(c1)OCO2 | -4.5% |
| O=C(CSc1nnc(C2CC2)n1Cc1ccccc1)N1CCN(S(=O)(=O)c2ccccc2)CC1 | -3.7% |
